Reference: PubChem BioAssay (EPA / NIEHS)
Calls of active or inactive are those of the source. The calls were made as follows: active = hit-call score of the fitted dose curve at least 0.9, where 1 is the maximum; inactive = score below 0.9.

Each molecule was assayed on CYP2E1 (gene 1571) (assay: LTEA_HepaRG_CYP2E1: Life Technologies and Expression Analysis (LTEA) Assay for CYP2E1 using HepaRG (AID 2283485)). Settings: mRNA level, 48 h; actives raise or lower the signal.
Summary of the method: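 HepaRG cells, plated 48 h, then exposed 48 h in serum-free induction medium to eight half-log concentrations from 100 uM in 0.5% DMSO, duplicate. CYP2E1 mRNA by qRT-PCR, normalized to ACTB/GAPDH/POLR2A; bidirectional fit versus DMSO.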

Structure (SMILES) | AC50 | outcome
CN(C)CCCN1c2ccccc2Sc2ccc(Cl)cc21 | 13.3 µM (active) | 
c1ccc2occc2c1 |  | inactive
NC(=Nc1ccccc1)Nc1ccccc1 |  | inactive
CCN(CC)CCOc1ccc(C(=C(Cl)c2ccccc2)c2ccccc2)cc1 | 14.6 µM (active) | 
NCCOCCOCCN |  | inactive
Oc1ccccc1O |  | inactive
CCc1nc(N)nc(N)c1-c1ccc(Cl)cc1 | 26 µM (active) | 
Cc1cc(SC2=C(O)C[C@@](CCc3ccc(N)cc3)(C(C)C)OC2=O)c(C(C)(C)C)cc1CO | 7.16 µM (active) | 
CCCCC(CC)CO (centres undefined) |  | inactive
Nc1nc(Cl)nc2c1ncn2[C@H]1C[C@H](O)[C@@H](CO)O1 | 0.879 µM (active) | 
O=C(O)CC(O)(CC(=O)O)C(=O)O |  | inactive
O=C(NS(=O)(=O)/C=C/c1cccs1)c1ccc(F)cc1Br | 25.3 µM (active) | 
CC(COCC(C)OC(=O)c1ccccc1)OC(=O)c1ccccc1 (centres undefined) |  | inactive
Cc1cn([C@H]2C=C[C@@H](CO)O2)c(=O)[nH]c1=O |  | inactive
C#CC(O)C(CC)CCCC (centres undefined) |  | inactive
CSc1ccc(Oc2ccc(S(N)(=O)=O)cc2CN(C)C)cc1C | 47.6 µM (active) | 
CCCCOC(=O)CCCCC(=O)OCCCC |  | inactive
N[C@@H](Cc1c[nH]c2ccccc12)C(=O)O |  | inactive
CCCCC(CC)COP(=O)(OCC(CC)CCCC)OCC(CC)CCCC (centres undefined) | 19.3 µM (active) | 
CC(N)=O |  | inactive
O=C1CCCCC1 |  | inactive
O=NO |  | inactive
Cc1cc(Cc2ccc(N)c(C)c2)ccc1N | 24.6 µM (active) | 
CCCCCCCCCCCCCCOS(=O)(=O)O | 42.3 µM (active) | 
Nc1nc(=S)c2[nH]cnc2[nH]1 | 5.72 µM (active) | 
COc1ccc(OC(F)(F)F)cc1CN[C@H]1CCCN[C@H]1c1ccccc1 | 16.8 µM (active) | 
CC(=O)OCC(COC(C)=O)OC(C)=O |  | inactive
O=C1O[C@H]([C@H](O)CO)C(O)=C1O |  | inactive
CC(=O)OC1CC(C)OC(C)O1 (centres undefined) |  | inactive
